# Assays:
# LKB1 = test system: T1, LKB1
# T1 construct: gene STK11
# LOK = test system: T2, LOK
# T2 construct: gene STK10
# MEK1 = test system: T3, MEK1
# T3 construct: gene MAP2K1
# 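Further: kd values determined as follow-up on hits from a single-replicate KINOMEscan panel screen.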
structure (smiles),measurement,setting,value
CCn1c(-c2nonc2N)nc2ccccc21 [SB-693162/GW549034],Kd,LATS2,1.8 µM
same,Kd,LRRK2,> 10 µM
Nc1ncnc2c1ncn2-c1cccc2ccccc12 [SKF-97184],Kd,LKB1,> 10 µM
COc1cc2ncn(-c3cc(OCc4ccncc4Br)c(C(N)=O)s3)c2cc1OC [GW854278],Kd,LOK,0.5 µM
Cc1nnc(-c2ccc(C)c(-c3ccc(C(=O)O)cc3)c2)o1 [GW608005],Kd,LOK,> 10 µM
Cc1ccccc1COc1cc(-n2cnc3cc(Cl)ccc32)sc1C(N)=O [GW813349],Kd,LRRK2,> 10 µM
Nc1n[nH]c2nnc(-c3ccccc3)c(-c3ccccc3)c12 [GW554060],Kd,LYN,> 10 µM
CCS(=O)(=O)c1ccc(OC)c(Nc2ncc(-c3ccc(F)cc3)o2)c1.Cl [GW591947],Kd,MAK,> 10 µM
Cc1nnc(-c2ccc3ncn(-c4ccc(S(C)=O)cc4)c3c2)o1 (centres unmarked),Kd,MAP4K2,> 10 µM
CN1C(=O)C(Nc2cc(Cl)c(O)c(Cl)c2)=C(c2ccc(Cl)cc2)C1=O [SB-404321],Kd,MAPKAPK2,> 10 µM
Cc1cccc(-c2nc(Nc3ccc4c(cnn4C)c3)c3ccccc3n2)n1 [GW876731],Kd,MAST1,> 10 µM
CN1C(=O)C(Nc2ccccc2)=C(c2ccccc2)C1=O [SB-300079],Kd,MAST1,> 10 µM
Cn1c(=O)c(F)c(Nc2ccc(I)cc2F)c2c(=O)n(OC[C@H](O)CO)cnc21,Kd,MEK1,0.034 µM
COc1cc2nccc(Nc3cccc(Oc4ccccc4)c3)c2cc1OC.Cl [GW284543],Kd,MEK1,0.1 µM

# — PMC5540273 (PLoS ONE, 2017)
